Only some compounds are listed: those with a hit (about 32% of all), similar ones and a draw of the others.
CYP2C9 act: CYP2C9 (human) activation. hit rate 1.4% among 96,000. activation factor at 5 µM. P11712. AID 1024. recombinant CYP2C9, luciferin-H conversion, luminescence; active compounds read high; factor 1 = untreated enzyme, 0 = blocked;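 active = activation factor of 2 or more for CYP2C9 at a 5 µM dose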
Target sequence (P11712 whole entry, looked up): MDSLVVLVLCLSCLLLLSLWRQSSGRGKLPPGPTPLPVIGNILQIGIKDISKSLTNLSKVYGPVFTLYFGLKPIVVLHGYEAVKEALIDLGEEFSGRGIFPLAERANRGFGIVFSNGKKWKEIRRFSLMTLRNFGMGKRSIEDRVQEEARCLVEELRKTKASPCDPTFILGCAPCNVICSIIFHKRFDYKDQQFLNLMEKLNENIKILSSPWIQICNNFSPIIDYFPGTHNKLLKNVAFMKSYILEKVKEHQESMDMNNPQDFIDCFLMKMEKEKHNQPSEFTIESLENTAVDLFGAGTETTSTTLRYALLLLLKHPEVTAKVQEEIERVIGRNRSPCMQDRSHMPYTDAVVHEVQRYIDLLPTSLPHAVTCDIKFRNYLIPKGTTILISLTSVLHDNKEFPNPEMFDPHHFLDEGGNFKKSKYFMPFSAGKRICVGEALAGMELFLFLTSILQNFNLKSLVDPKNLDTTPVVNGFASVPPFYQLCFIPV
PostGolgi yeast: growth inhibition of a yeast mutant, post-Golgi transport screen; hit rate 0.9% among 98,000; post-Golgi transport phenotypic cell assay; inhibition, % at 10 µM;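 note: yeast cells grown in 1536-well plates; yeast grown about 18 h at 30C before absorbance read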
CYP2C19 act: activators of human cytochrome P450 2C19; activation factor at 5 µM; recombinant CYP2C19, luciferin-H EGE luminescence; active compounds read high; 0 = fully inhibited enzyme, 1 = untreated enzyme; 96,000 tested, under 10 active;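 active = activation factor of at least 2 at 5 µM in the primary screen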
CYP2C19 inhib: human CYP2C19 inhibition. P33261. CYP2C19 Supersomes, luciferin-H EGE luminescence, 30 min. inhibition, % at 5 µM. hit rate 21% among 96,000;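 active = CYP2C19 inhibition above a set limit at 5 µM in the primary screen, cut at about 50% in these data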
CYP2C9 inh: blocks human cytochrome P450 2C9. P11712. inhibition, % at 5 µM. CYP2C9 Supersomes, luciferin-H conversion, luminescence. hit rate 20% among 96,000;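 active = blocking of liver enzyme CYP2C9 beyond about 50% at 5 µM, limit read from the data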
PostGolgi ctrl: inhibits growth of the yeast control strain. efflux-deficient yeast background strain, growth absorbance A615, 16 h. hit rate 5% among 98,000. AID 738. inhibition, % at 10 µM
Numbers stand for hits. Cut-off read from the data, not from the text of the source, unless noted: active = inhibition above about 30%; inactive = the rest.

CCn1cnc2cc(NCc3ccc(OC)cc3)ccc21 was read as CYP2C9 act inactive, PostGolgi yeast inactive, CYP2C19 act inactive, CYP2C19 inhib 73, CYP2C9 inh inactive and PostGolgi ctrl inactive.
COc1cc(/C=N/NC(=O)CCc2c(C)n[nH]c2C)cc(OC)c1OC was read as CYP2C9 act inactive, PostGolgi yeast inactive, CYP2C19 act inactive, CYP2C19 inhib 55.3, CYP2C9 inh inactive and PostGolgi ctrl inactive.
`CCOc1cc(/C=N/NC(N)=O)cc(Br)c1OCC(=O)Nc1cccc2ccccc12` gave CYP2C9 act inactive, PostGolgi yeast inactive, CYP2C19 act inactive, CYP2C19 inhib inactive, CYP2C9 inh inactive and PostGolgi ctrl inactive.
`Cc1cc(Br)ccc1OCC(=O)N(Cc1nc(-c2ccccc2)no1)C(C)C` gave CYP2C9 act inactive, PostGolgi yeast inactive, CYP2C19 act inactive, CYP2C19 inhib inactive, CYP2C9 inh inactive and PostGolgi ctrl inactive.
Cc1c(Cl)cccc1NC(=O)CSc1nnc(CCNC(=O)OC(C)(C)C)o1 was read as CYP2C9 act inactive, PostGolgi yeast inactive, CYP2C19 act inactive, CYP2C19 inhib 78, CYP2C9 inh 68 and PostGolgi ctrl inactive.
For COc1cccc(C2C(C(=O)OCc3ccccc3)=C(C)Nc3ncnn32)c1OC (stereo unspecified) the results were CYP2C9 act inactive, PostGolgi yeast inactive, CYP2C19 act inactive, CYP2C19 inhib 64.0, CYP2C9 inh inactive and PostGolgi ctrl inactive.
For CC1(C)C(O)=C(c2nc3ccccc3[nH]2)C(=N)N1c1ccccc1 the results were CYP2C9 act inactive, PostGolgi yeast inactive, CYP2C19 act inactive, CYP2C19 inhib inactive, CYP2C9 inh inactive and PostGolgi ctrl inactive.
Screening CNC(=O)c1ccc(-n2nc(C)cc2-c2ccccc2)cc1 returned CYP2C9 act inactive, PostGolgi yeast inactive, CYP2C19 act inactive, CYP2C19 inhib inactive, CYP2C9 inh inactive and PostGolgi ctrl inactive.
`O=C(c1ccc(Cl)c(Cl)c1)c1cc(-c2ccccn2)c(N2CCOCC2)s1` gave CYP2C9 act inactive, PostGolgi yeast inactive, CYP2C19 act inactive, CYP2C19 inhib inactive, CYP2C9 inh 65 and PostGolgi ctrl 56.
For CCOC(=O)C1C(=O)CC(C)(O)C(C(=O)OCC)C1c1cccc(OC)c1 (stereo unspecified) the results were CYP2C9 act inactive, PostGolgi yeast inactive, CYP2C19 act inactive, CYP2C19 inhib inactive, CYP2C9 inh inactive and PostGolgi ctrl inactive.
Screening N#CC(c1ccc(Cl)nn1)c1ccc(Cl)cc1Cl (stereo unspecified) returned CYP2C9 act inactive, PostGolgi yeast inactive, CYP2C19 act inactive, CYP2C19 inhib 96, CYP2C9 inh inactive and PostGolgi ctrl inactive.
`COc1ccccc1CC1(C)NC(=O)N(CC(=O)Nc2cc(C)on2)C1=O` (stereo unspecified) gave CYP2C9 act inactive, PostGolgi yeast inactive, CYP2C19 act inactive, CYP2C19 inhib inactive, CYP2C9 inh inactive and PostGolgi ctrl inactive.
`O=C(Nc1cccc(F)c1)NC1CCCCC1` gave CYP2C9 act inactive, PostGolgi yeast inactive, CYP2C19 act inactive, CYP2C19 inhib 55.0, CYP2C9 inh inactive and PostGolgi ctrl inactive.
`CC(C)C(C(=O)Nc1ccccc1)N1C(=O)c2ccccc2C1=O` (stereo unspecified) gave PostGolgi yeast inactive and PostGolgi ctrl inactive.
For CC(C)(C)NC(=O)C(c1ccccc1)N(C(=O)c1csnn1)C1CC1 (stereo unspecified) the results were CYP2C9 act inactive, PostGolgi yeast inactive, CYP2C19 act inactive, CYP2C19 inhib inactive, CYP2C9 inh inactive and PostGolgi ctrl inactive.
CC1=C(C(=O)NC2CCC(C)CC2)C2(CCC(C)CC2)OC1=O (stereo unspecified) was read as CYP2C9 act inactive, PostGolgi yeast inactive, CYP2C19 act inactive, CYP2C19 inhib inactive, CYP2C9 inh inactive and PostGolgi ctrl inactive.
Screening COC(=O)c1cc(NC(=O)C23CCC(C)(C(=O)O2)C3(C)C)cc(C(=O)OC)c1 (stereo unspecified) returned CYP2C9 act inactive, PostGolgi yeast inactive, CYP2C19 act inactive, CYP2C19 inhib inactive, CYP2C9 inh inactive and PostGolgi ctrl inactive.
`Cc1cc(-c2cccnc2)c(C#N)c(SCC#N)n1` gave CYP2C9 act inactive, PostGolgi yeast inactive, CYP2C19 act inactive, CYP2C19 inhib inactive, CYP2C9 inh inactive and PostGolgi ctrl inactive.
`CCOC(=O)Cc1csc(SCc2nc3ccccc3c(=O)[nH]2)n1` gave CYP2C9 act inactive, PostGolgi yeast inactive, CYP2C19 act inactive, CYP2C19 inhib inactive, CYP2C9 inh 73 and PostGolgi ctrl inactive.
Screening Cc1ccc(C(=O)Nc2ccc(Cc3ccncc3)cc2)cc1[N+](=O)[O-] returned CYP2C9 act inactive, PostGolgi yeast 87, CYP2C19 act inactive, CYP2C19 inhib 91, CYP2C9 inh 90 and PostGolgi ctrl 50.
`Cn1c(Cn2cnc3ccccc32)nc2ccccc21` gave CYP2C9 act inactive, PostGolgi yeast inactive, CYP2C19 act inactive, CYP2C19 inhib inactive, CYP2C9 inh inactive and PostGolgi ctrl inactive.
`Fc1ccc2c(c1)C(c1ccncc1)=NNC(c1cccnc1)=N2` gave CYP2C9 act inactive, PostGolgi yeast inactive, CYP2C19 act inactive, CYP2C19 inhib 51.1, CYP2C9 inh 54.5 and PostGolgi ctrl inactive.
CN1CCN(C(=O)c2ccc(N(Cc3ccc(Cl)cc3)S(C)(=O)=O)cc2)CC1 was read as CYP2C9 act inactive, PostGolgi yeast inactive, CYP2C19 act inactive, CYP2C19 inhib inactive, CYP2C9 inh inactive and PostGolgi ctrl inactive.
Screening CCOc1ccc(C2=NNC(c3cccs3)=Nc3ccc(OCC)cc32)cc1 returned CYP2C9 act inactive, PostGolgi yeast inactive, CYP2C19 act inactive, CYP2C19 inhib inactive, CYP2C9 inh 53 and PostGolgi ctrl inactive.
For O=C(OCc1ccc2c(c1)OCO2)c1cccc(S(=O)(=O)N2CCCCC2)c1 the results were CYP2C9 act inactive, PostGolgi yeast inactive, CYP2C19 act inactive, CYP2C19 inhib 92, CYP2C9 inh 99 and PostGolgi ctrl 38.
`COc1ccc(OC)c(C(=O)c2coc3ccc(OCC(=O)O)cc23)c1` gave CYP2C9 act inactive, PostGolgi yeast inactive, CYP2C19 act inactive, CYP2C19 inhib inactive, CYP2C9 inh inactive and PostGolgi ctrl inactive.
Screening CC(C)(C)NC(=O)Cn1c(SCC(=O)NCc2cccs2)nc2ccccc21 returned CYP2C9 act inactive, PostGolgi yeast inactive, CYP2C19 act inactive, CYP2C19 inhib inactive, CYP2C9 inh inactive and PostGolgi ctrl inactive.
CCCn1cc(SCC(=O)Nc2nnc(C)s2)c2ccccc21 was read as CYP2C9 act inactive, PostGolgi yeast inactive, CYP2C19 act inactive, CYP2C19 inhib inactive, CYP2C9 inh 63 and PostGolgi ctrl inactive.
COCc1cc(=O)[nH]c(Nc2nc3ccc(C)cc3o2)n1 was read as CYP2C9 act inactive, PostGolgi yeast inactive, CYP2C19 act inactive, CYP2C19 inhib inactive, CYP2C9 inh inactive and PostGolgi ctrl inactive.
